From PubChem BioAssay AID1259415 (National Center for Advancing Translational Sciences (NCATS), 2018)
Out of some 410,000 compounds screened, about 18,000 (4.4%) were called active. About 7% were inconclusive and are not listed. Only a selection was taken, and actives are over-represented in it overall. Values without a mark were called inactive. Rule as the data show it: active = activity change below about -60%; inconclusive = no clear call, values can overlap the other calls; inactive = above about -39%.

experiment: qHTS Assay for inhibitors of the human cytomegalovirus (HCMV); settings: HFF cells, HCMV-luciferase reporter, 72 h; at 57.5 µM; active compounds read low
Method in brief: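 Compounds were evaluated in HFFs infected with an HCMV luciferase reporter virus (MOI 1 PFU/cell). Luciferase in lysates collected 72 h post infection served as the replication measure.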
% is scaled to controls: 0 for no effect and ±100 for the full control effect.

Structure (SMILES)	activity change, negative = inhibition
CN(c1ccccc1)S(=O)(=O)c1cccc(C(=O)NNC(=O)c2ccncc2)c1	-31.6%
C=CCNc1nc(N)c([N+](=O)[O-])c(NC2CCCCC2)n1	-9.3%
CCCOc1cccc(C(=O)Nc2cccc(NC(=O)c3ccc(C(C)(C)C)cc3)c2)c1	50.3%
Cc1cc(NC(=O)Cn2nc(C(F)(F)F)c3c2CCCC3)no1	31%
O=C(NCc1cccnc1)C(=O)NCC(c1cccnc1)N1CCN(c2ccccc2)CC1 (stereo not given)	5.63%
Cc1nc(Nc2ccc(S(=O)(=O)N3CCCC3)cc2)c2nnn(Cc3ccccc3)c2n1	-1%
Cc1ccc(NC(=O)CN2CCCCC2)c2c1CC(C)(C)O2	-63% (active)
CN1CCN(C(=O)CCc2ncc(C(F)(F)F)cc2Cl)CC1	-28.5%
C=C1CCN([C@H](C(=O)NCc2cc(OC)c(OC)c(OC)c2)C(C)C)S(=O)(=O)c2ccccc21	9.82%
CN(c1ccccc1)S(=O)(=O)c1ccc(C(=O)NCc2cccnc2)cc1	-0.899%
CCN1CCC(O)(/C=C/c2ccc(C)cc2)C(C(=O)/C=C/c2ccc(C)cc2)C1 (stereo not given)	-101% (active)
COC(=O)[C@@]1(Cc2ccc(OC)cc2)[C@H]2c3cc(C(=O)N4CCCC4)n(Cc4ccc(OC(F)(F)F)cc4)c3C[C@H]2CN1C(=O)c1ccccc1	-18.9%
Cc1cccc(NS(=O)(=O)c2cc(Cl)ccc2Cl)n1	-15.4%
C=CCN1C(=O)N(Cc2ccccc2)c2ccccc2S1(=O)=O	8.55%
N/C(=N\OC(=O)N1c2ccccc2Sc2ccccc21)c1ccc(Br)cc1	-63.7% (active)
O=C(C1CCC1)N1C[C@H]2[C@@H](c3ccccc31)[C@@H](CO)N2C(=O)c1ccccc1F	27.8%
COc1ccccc1OC(C)C(=O)Nc1ccc(S(=O)(=O)Nc2nccs2)cc1 (stereo not given)	-71.4% (active)
Nc1c(C(=O)OCC(=O)Nc2ccc(OC(F)F)cc2)[nH]c(=O)[nH]c1=O	-34.6%
COc1ccc(NC(=O)c2cc3cc(C)ccc3n2C)cc1	5.58%
O=C(c1ccco1)N1CCN(C(=O)C2CCCN(S(=O)(=O)c3cccc4nsnc34)C2)CC1 (stereo not given)	-12.2%
O=c1cc(O)c(-c2cccc(C(F)(F)F)c2)c(Cl)[nH]1	-14.8%
CCOc1cccc(NC(=O)CSc2ncc(-c3ccc(Cl)cc3)[nH]2)c1	-2.16%
COc1cccc(C(c2nnnn2-c2ccc3c(c2)OCCO3)N2CCC3(CC2)C(=O)NCN3c2ccccc2)c1OC (stereo not given)	-15.1%
COc1ccc(CCNCc2c(C(=O)O)c(C)n(Cc3cccc(C)c3)c2C)cc1OC	-1.54%
CC1(Cc2cccc(C#N)c2)C(=O)Nc2ccc(-c3cccc(C(F)(F)F)c3)cc21 (stereo not given)	-96.6% (active)
CC1CCCC(C)N1C(=O)CN1CCN(c2nc(-c3ccc(F)cc3)cs2)CC1 (stereo not given)	-63.2% (active)
N#Cc1cccc(NC(=O)N[C@H]2CC[C@@]34CCCN3C(=O)CCC[C@H]4C2Cc2ccccc2)c1 (stereo not given in full)	0.85%
CCOc1ccc(CNC(=O)c2ccc3c(c2)nnn3C2CCCC2)cc1	27.9%

Structure (SMILES)	activity change, negative = inhibition
O=C(NCCCO)C(=O)Nc1c2c(nn1-c1ccc(F)cc1)CSC2	-5.08%
CCOC(=O)c1[nH]cnc1C(=O)Nc1ccccc1C	-21.4%
COc1cc2c(cc1OC)C(/C=C/c1ccco1)=NCC2	-61.3% (active)
Cc1ccccc1-c1nc(NC(C)C)nc2cc(-c3ccccc3)sc12	-8.38%
COc1ccc(OC)c(CNC(=O)c2c3c(nc4ccccc24)C(=O)N(C2CCCCC2)C3)c1	18.7%
O=C(c1ccc2c(c1)N(Cc1ccccc1F)C(=O)c1ccccc1S2(=O)=O)N1CCOCC1	5.01%
O=c1c2cccnc2n(Cc2cccc(F)c2)c(=O)n1Cc1ccccc1Cl	-4.52%
CN1CCC2(CC1)NC(=O)NC2=O	7.02%
Cc1cccc(N2CCN(C(=O)c3cc4c(=O)oc5ccccc5c4s3)CC2C)c1 (stereo not given)	1.15%
CCn1cc(C(=O)N2CC=C(c3ccccc3)CC2)c(=O)c2ccc(C)nc21	-108% (active)
Fc1ccccc1Oc1ncnc2c1oc1ccccc12	-3.15%
COC(=O)c1ccc(Nc2ncnc3sccc23)cc1	-62.4% (active)
CC(C)c1ccc(NC(=O)CN(C)S(=O)(=O)c2ccc3c(c2)c(=O)n(C)c(=O)n3C)cc1	-106% (active)
CC(=O)N1c2ccc(S(=O)(=O)NCCC(=O)N(C)C3CCCCC3)cc2CC1C (stereo not given)	-39.5%
Brc1cccc(-c2nnn3c2nc(NC2CCCCC2)c2ccccc23)c1	34.7%
COC(=O)c1nc2n(n1)C(c1ccc([N+](=O)[O-])cc1)C(C(=O)Nc1ccc(Cl)cc1)=C(C)N2 (stereo not given)	5.33%
Cc1cccc(Cn2c(SCc3ccc(C(=O)N4CCC(C)CC4)cc3)nc3ccncc32)c1	-62.6% (active)
CC(C)(C)N1C(=O)c2c(C(=O)OCc3ccccc3)[nH]c(-c3ccccc3)c2C1=O	-12.2%
COc1ccccc1CC(=O)Nc1ccc(S(=O)(=O)N2CCCC2)cc1	-14.7%
Cc1cccc(CN2CCN(C3CN(Cc4cn(Cc5ccccc5F)nn4)S(=O)(=O)C3)CC2)c1 (stereo not given)	-0.715%
CC(NC(=O)CN(C)S(=O)(=O)c1ccc(F)cc1)C1CC2CCC1C2 (stereo not given)	5.39%
O=C1C=C(c2ccnc3cc(Cl)ccc23)C[C@@H](c2ccc3c(c2)OCO3)C1	-66.7% (active)
O=C1c2ccccc2C(=O)N1CCOc1ccc(F)cc1	-3.7%
CCCCNC(=O)c1nc2cc(C)c(C)cc2nc1-c1ccc(OC)cc1	9.19%
Cc1cccc(CNC(=O)c2cnc3sc(N4CCCCC4)nn3c2=O)c1	27.1%
CC1Oc2ccccc2N(Cc2cccnc2)C1=O (stereo not given)	49.3%
COCCN(CCOC)c1nc(N)c2c(N)nc3c(c2c1C#N)CC(=O)N3Cc1ccc(Cl)cc1	30.8%
